Results filed as inconclusive are left out. Active and inactive are the calls of the source. Unless noted, the call rests on the fitted dose curve; in most records, active means well fitted curve in the direction sought with a large enough effect in the repeat runs; inconclusive means weak or mixed curves; inactive means no such curve, though single readings can be large; an effect the other way counts as inactive or inconclusive.
How the values were obtained:
[1] = qHTS assay to identify aromatase inhibitors - cell viability counter screen (AID 743084);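 further: cells stimulated with testosterone during compound exposure; nearly all actives have a fitted effect of over 55% in size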
[2] = qHTS assay to identify small molecule that activate the aryl hydrocarbon receptor (AhR) signaling pathway - cell viability counter screen (AID 743086);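 further: HepG2 liver cells carrying the AhR DRE luciferase reporter; series mostly up to about 70 µM; nearly all actives have a fitted effect of over 45% in size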
Procedure, shortened: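 HepG2-AhR-luc (HG2L7.5c1) cells, 4000/well, were preincubated 5 h at 37C, exposed to compound in qHTS format for 24 hr at 37C, then given CellTiter-Fluor for 30 min; viability was read as fluorescence in the reporter wells.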

[3] = target: Peroxisome proliferator-activated receptor gamma (Homo sapiens) (UniProt P37231); assay: qHTS assay to identify small molecule agonists of the peroxisome proliferator-activated receptor gamma (PPARg) signaling pathway (AID 743094; active means well fitted activation curve with a large enough effect in the signal ratio in the repeat runs, not every such curve was filed as active; the % refers to the signal ratio)
Peroxisome proliferator-activated receptor gamma (Homo sapiens), sequence (P37231 whole entry, looked up): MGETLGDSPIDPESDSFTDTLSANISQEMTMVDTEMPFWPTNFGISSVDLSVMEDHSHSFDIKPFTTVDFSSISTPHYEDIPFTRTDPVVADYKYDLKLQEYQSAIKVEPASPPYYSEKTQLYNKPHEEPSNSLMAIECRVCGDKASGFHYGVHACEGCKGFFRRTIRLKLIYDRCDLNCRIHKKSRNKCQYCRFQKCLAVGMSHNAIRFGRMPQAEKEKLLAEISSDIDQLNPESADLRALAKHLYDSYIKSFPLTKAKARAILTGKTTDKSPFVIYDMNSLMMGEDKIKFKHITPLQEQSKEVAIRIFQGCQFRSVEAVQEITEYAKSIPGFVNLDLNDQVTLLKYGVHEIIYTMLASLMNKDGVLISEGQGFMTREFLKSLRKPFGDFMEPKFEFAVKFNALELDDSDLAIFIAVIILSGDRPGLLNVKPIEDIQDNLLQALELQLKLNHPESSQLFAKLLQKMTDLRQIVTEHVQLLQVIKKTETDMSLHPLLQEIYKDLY
Procedure, shortened: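 Agonist activity was taken from a beta-lactamase reporter (FRET substrate, 1 h at room temperature) in HEK293H cells carrying a PPARg UAS-bla construct. Compounds in DMSO were incubated 17 h at 37C after a 5 h cell pre-incubation.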

[4] = target: Peroxisome proliferator-activated receptor gamma (Homo sapiens) (UniProt P37231); assay: qHTS assay to identify small molecule antagonists of the peroxisome proliferator-activated receptor gamma (PPARg) signaling pathway (AID 743191; calls by dose curve; further: series mostly up to about 63 µM; nearly all actives have a fitted effect of over 30% in size)
Procedure, shortened: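 GeneBLAzer PPARg UAS-bla HEK293H cells carrying a UAS-driven beta-lactamase reporter were plated at 3000 cells/well, preincubated 5 h at 37C, then given compound for 17 h at 37C; LiveBLAzer B/G FRET substrate was read after 1 h at room temperature.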

[5] = qHTS assay to identify small molecule antagonists of the peroxisome proliferator-activated receptor gamma (PPARg) signaling pathway - cell viability counter screen (AID 743194); further: nearly all actives have a fitted effect of over 55% in size
Procedure, shortened: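 PPARg-UAS-bla HEK293H cells were plated, rested 5 h at 37 C, then treated with compounds plus rosiglitazone (50 nM final) for 17 h at 37 C; viability was then read by CellTiter-Glo luminescence after 30 min at room temperature.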

[6] = qHTS assay for small molecule agonists of the antioxidant response element (ARE) signaling pathway (AID 743202; active means well fitted activation curve with a large enough effect in the signal ratio in the repeat runs, not every such curve was filed as active; the % refers to the signal ratio)
Procedure, shortened: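 Steps: seed ARE-bla HepG2 cells (2,000/well); incubate 5 h at 37 C; add compounds by pin tool; incubate 16 h at 37 C; add FRET substrate; read fluorescence after 2 h at RT.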

[7] = qHTS assay for small molecule agonists of the antioxidant response element (ARE) signaling pathway - cell viability counter screen (AID 743203; calls by dose curve; further: nearly all actives have a fitted effect of over 55% in size)
Procedure, shortened: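 Viability counter screen: CellTiter-Glo luminescence, read after 30 min at room temperature, in ARE-bla HepG2 wells. Compound exposure lasted 16 h at 37C/5% CO2, following a 5 h pre-incubation of the cells after plating.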

[8] = qHTS assay for small molecule activators of the heat shock response signaling pathway - cell viability counter screen (AID 743209); further: nearly all actives have a fitted effect of over 50% in size
Procedure, shortened: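 Cytotoxicity counter screen run in the same wells as the heat-shock bla reporter assay: HeLa HSE-bla cells, 5 h compound exposure at 37 C, viability read by CellTiter-Glo luminescence.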

[9] = qHTS assay for small molecule activators of the heat shock response signaling pathway (AID 743210; active means well fitted activation curve with a large enough effect in the signal ratio in the repeat runs, with a control signal flat, not every such curve was filed as active; the % refers to the signal ratio;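 further: HeLa cells with beta-lactamase reporter driven by heat shock elements; series mostly up to about 63 µM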)
Procedure, shortened: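 Activation of heat shock element-controlled beta-lactamase expression is measured in HeLa cells by LiveBLAzer FRET fluorescence, with compound exposure lasting 5 h at 37 C and substrate loading 2.5 h at room temperature.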

[10] = target: Aryl hydrocarbon receptor (Homo sapiens) (UniProt P35869); assay: qHTS assay to identify small molecule that activate the aryl hydrocarbon receptor (AhR) signaling pathway (AID 743085);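 further: HG2L7.5c1 human HepG2 liver cells with stably integrated DRE-driven firefly reporter; series mostly up to about 70 µM; nearly all actives have a fitted effect of over 15% in size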
Aryl hydrocarbon receptor (Homo sapiens), sequence (P35869 whole entry, looked up): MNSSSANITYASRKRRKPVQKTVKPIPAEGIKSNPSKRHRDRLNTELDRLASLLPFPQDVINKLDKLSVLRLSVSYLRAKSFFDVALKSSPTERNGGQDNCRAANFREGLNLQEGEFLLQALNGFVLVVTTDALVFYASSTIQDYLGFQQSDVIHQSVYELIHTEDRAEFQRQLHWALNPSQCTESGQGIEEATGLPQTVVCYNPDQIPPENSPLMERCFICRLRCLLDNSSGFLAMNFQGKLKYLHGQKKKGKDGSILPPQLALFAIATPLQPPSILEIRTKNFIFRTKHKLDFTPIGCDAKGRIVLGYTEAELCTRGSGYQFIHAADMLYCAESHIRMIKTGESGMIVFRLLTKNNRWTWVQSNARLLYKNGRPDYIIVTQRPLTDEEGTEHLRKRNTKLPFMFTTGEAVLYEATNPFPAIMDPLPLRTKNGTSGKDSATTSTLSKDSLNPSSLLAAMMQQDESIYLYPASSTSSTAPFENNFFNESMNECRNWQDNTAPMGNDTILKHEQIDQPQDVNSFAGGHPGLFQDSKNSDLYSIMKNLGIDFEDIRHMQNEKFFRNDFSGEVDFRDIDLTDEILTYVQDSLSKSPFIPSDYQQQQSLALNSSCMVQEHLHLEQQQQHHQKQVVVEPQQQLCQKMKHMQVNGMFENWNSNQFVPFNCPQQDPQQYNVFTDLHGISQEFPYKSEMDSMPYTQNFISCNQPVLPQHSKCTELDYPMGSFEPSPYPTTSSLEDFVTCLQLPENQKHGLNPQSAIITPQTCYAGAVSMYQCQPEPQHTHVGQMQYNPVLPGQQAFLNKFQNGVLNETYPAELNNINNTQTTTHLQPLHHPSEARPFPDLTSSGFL
Procedure, shortened: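 24 h compound exposure, 37C, HepG2-derived HG2L7.5c1 cells with DRE-responsive luciferase. Readouts: fluorescence viability, then luminescence at room temperature after 30 min.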

Measured: Potency

CC(C)(C)c1ccc(CCC=O)cc1
not listed: [10]
inactive: all other assays above

CCC[Si](OC)(OC)OC
inactive: [1] | [10] | [2] | [7] | [8] | [9]

O=C(Nc1ccc2c(c1)Cc1ccccc1-2)C(F)(F)F
not listed: [4] | [6] | [10]
inactive: all other assays above

O=C(O)CCc1nc2ccccc2[nH]1
not listed: [3] | [4] | [10]
inactive: all other assays above

COC(=O)C(C)(C)C
not listed: [6] | [7] | [10]
inactive: all other assays above

— PubChem BioAssay (Tox21)
